Sampled rows, rich in hits. Any-hit rate of the full collection: about 3.4%.
PLC-gamma1 inh = PLC-gamma1 (human) inhibition, primary screen; purified PLC-gamma1, fluorogenic substrate, fluorescence; AID 720700; P19174; 370,000 tested, 0.84% active; inhibition, % at 12.2 µM; in the data active means inhibition above about 9.5%
proKLK7 act = proKLK7 (human) activation, primary screen; purified proKLK7, EDANS-DABCYL substrate fluorescence; 100% is mature enzyme control, 0% vehicle; activation, % at 7 µM; 370,000 tested, 0.9% active; AID 652039;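 active means activation above the mean of all tested compounds plus 3 SD, computed per campaign excluding outliers beyond control limits, cut at about 13% in these data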
Target sequence (P49862 whole entry, looked up): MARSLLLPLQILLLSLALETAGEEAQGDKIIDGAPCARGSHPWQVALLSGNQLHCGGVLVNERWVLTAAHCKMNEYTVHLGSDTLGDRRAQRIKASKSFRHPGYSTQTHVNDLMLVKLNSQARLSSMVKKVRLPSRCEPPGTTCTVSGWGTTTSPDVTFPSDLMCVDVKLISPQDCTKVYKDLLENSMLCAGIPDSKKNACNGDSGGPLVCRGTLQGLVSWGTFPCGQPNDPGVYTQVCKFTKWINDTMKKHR
ADAM10 inh = inhibitors of human ADAM10 | O14672 | recombinant ADAM10, EDANS/DABCYL FRET peptide cleavage, 3 h | inhibition, % at 7 µM | 370,000 tested, 0.62% active | AID 720582;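 active means inhibition above a per-campaign cutoff equal to the mean of compounds falling between control-based bounds plus 3 SD, cut at about 20% in these data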;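 further: 0% = DMSO wells while the 100% control is not disclosed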
sPLA2-III inh = Inhibits HGIII-sPLA2 liposome hydrolysis, primary screen. Q9NZ20. QFRET BODIPY PC-A2 liposome hydrolysis, fluorescence. inhibition, % at 12.2 µM. 370,000 tested, 0.56% active. AID 743126;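 active means inhibition above mean plus 3 SD of compounds lying within the high and low control bounds, cut at about 19% in these data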;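 further: 0% = median of test compound wells and 100% = no enzyme DMSO wells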
PLCb3 inh = inhibitors of human phospholipase C beta3 | Purified PLC-beta3, fluorogenic substrate, fluorescence | inhibition, % at 12.2 µM | 370,000 tested, 0.18% active | AID 720704; in the data active means inhibition above about 11%;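 further: 0% = median of compound wells on plate and 100% = full blocker control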
ADAM17 inh = inhibits human ADAM17. P78536. recombinant ADAM17, EDANS/DABCYL FRET peptide cleavage. inhibition, % at 6.95 µM. 370,000 tested, 0.83% active. AID 720648;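 active means inhibition above the mean of compounds lying between control limits plus 3 SD, set per campaign, cut at about 8.5% in these data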;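 further: 0% = DMSO-only wells as the low control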
sPLA2 confirm = human GIII-sPLA2 inhibition, confirmation; inhibition, % at 12.2 µM; shares compounds with sPLA2-III inh; 2,000 tested, 34% active; recombinant hGIII-sPLA2, BODIPY PC-A2 QFRET fluorescence;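 active means mean inhibition across triplicates above the hit cutoff set in the earlier primary screen, cut at about 19% in these data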;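 further: 0% = enzyme with DMSO and 100% = DMSO wells lacking enzyme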
BODIPY interf = optically interferes with 535nm fluorescence in sPLA2 counter-screen; shares compounds with sPLA2-III inh; BODIPY FL product fluorescence interference, QFRET; inhibition, % at 12.2 µM; 2,000 tested, 8.5% active; AID 743282;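 active means average inhibition above the solvent-only control mean plus 3 SD, cut at about 6% in these data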;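 further: 0% = DMSO with substrate plus product and 100% = DMSO with substrate alone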
Active calls of the source: *; i = inactive; / = no result given.

SMILES | PLC-gamma1 inh | proKLK7 act | ADAM10 inh | sPLA2-III inh | PLCb3 inh | ADAM17 inh | sPLA2 confirm | BODIPY interf
COc1ccc(CNC(=O)CC(C)c2ccccc2)cc1 (centres undefined) | -0.4 | -0.4 | -12.6 | 5.0 | -4.9 | -7.5 | / | /
O=C(CCC(=O)Nc1ccccc1Cl)NNC(=O)NC1CCCCC1 | 0.4 | 0.0 | -0.7 | 5.9 | -8.7 | -4.2 | / | /
COc1ccc(/C=C(/C#N)S(=O)(=O)c2ccc(C)cc2)cc1 | 0.8 | -0.2 | -0.1 | -14.6 | -0.1 | -0.7 | / | /
Cc1ccc(S(=O)(=O)Nc2ccccc2O)cc1 | 1.2 | 0.0 | -12.1 | 2.2 | -3.1 | -1.8 | / | /
Cc1cc(NS(C)(=O)=O)c(=O)n(Cc2cccc(C(F)(F)F)c2)c1 | -3.7 | -0.5 | -36.0 | 21.3* | -8.8 | -16.2 | 17.3 | -6.6
CC(Sc1nnc(-c2ccco2)n1N)C(=O)NC1CCCCC1C (centres undefined) | 0.4 | -0.1 | -3.9 | 1.3 | -4.5 | -2.2 | / | /
CCN(CC)S(=O)(=O)c1cccc(C(=O)OCC(=O)NC(C)c2ccccc2)c1 (centres undefined) | 2.0 | -0.1 | 6.1 | -2.0 | 1.2 | -3.1 | / | /
CC(C)(C)c1cc(Cl)c(O)c(NC(=S)NC(=O)c2cccnc2)c1 | 4.3 | 0.5 | -3.3 | 24.5* | -5.2 | 0.9 | 22.8* | 0.8
Cc1cc(-c2n[nH]c(=S)n2CC(C)C)cs1 | 1.5 | 0.2 | -1.0 | 19.7* | 0.0 | -1.2 | 23.5* | 0.1
Cc1ccc(C(=O)Nc2ccc3c(c2)OCO3)cc1S(=O)(=O)N1CCCC1 | 1.2 | -0.5 | 4.2 | -6.1 | 0.9 | 0.1 | / | /
Cc1scc(C(=O)N/N=C/c2ccsc2)c1C | -2.1 | 0.6 | -3.7 | 3.2 | 0.4 | 0.0 | / | /
Cc1ccc(NC(=S)Nc2ccc(OC(F)F)c(Cl)c2)cc1F | 1.8 | 0.0 | 1.9 | 7.6 | 3.1 | -2.2 | / | /
OC1(C#Cc2c(-c3ccsc3)sc3ccccc23)CCCCC1 | -11.1 | -0.8 | -25.1 | -29.3 | -17.9 | -7.2 | / | /
O=C(Nc1nc2ccccc2s1)c1cccc(S(=O)(=O)N2CCc3ccccc32)c1 | -9.1 | -0.2 | 3.9 | -6.7 | -23.2 | -0.6 | / | /
COc1ccc2c(c1)C(=O)N1[C@H]3c4cc(Cl)ccc4OC[C@@H]3[C@H](c3ccccc3)[C@]1(C)C(=O)N2 | 3.5 | -5.0 | 13.6 | -0.3 | 1.0 | 1.9 | / | /
Cc1ccccc1NC(=O)Nc1nc(C(N)c2ccccc2)cs1 (centres undefined) | 1.4 | -0.9 | -16.0 | 22.4* | -0.9 | -2.1 | 1.1 | -3.0
Nc1ncnc2c1ncn2[C@@H]1O[C@H](C(=O)N[C@@H](CCc2ccccc2)C(=O)N2CCN(C(=O)C(F)(F)F)CC2)[C@@H](O)[C@H]1O | -2.5 | 0.0 | -6.0 | 2.8 | 4.9 | -1.2 | / | /
O=C(O)CCNc1ccc(NCCC(=O)O)c2c1C(=O)c1ccccc1C2=O | -4.5 | 0.3 | 5.2 | 12.7 | -7.4 | -4.9 | / | /
COC(=O)Cc1c([C@H](C)[C@@H](OC)c2ccccc2Br)nnn1Cc1ccccc1 | -0.2 | -0.2 | 2.9 | -6.3 | 3.3 | -1.2 | / | /
O=C(Nc1ccn(CCCNCc2ccccn2)c(=O)n1)OCc1ccccc1 | 2.0 | -0.3 | -16.1 | 21.5* | -0.5 | -3.1 | 6.0 | -15.8
COc1cc2c(cc1OC)C(=O)N1[C@H]3c4cc(C)ccc4OC[C@@H]3[C@H](c3ccccc3)[C@]1(C)C(=O)N2 | -7.8 | -1.0 | 5.3 | -12.2 | -10.1 | 2.2 | / | /
S=C(NCC1CCCO1)Nc1ccc(Cl)cc1Cl (centres undefined) | 6.4 | -0.5 | -14.1 | 24.5* | -1.4 | 4.7 | 3.2 | -3.9
CC1CC(C)(C)NC(=S)N1CC(=O)NCc1ccccc1Cl (centres undefined) | -0.2 | 0.3 | -7.8 | 30.0* | -4.2 | -3.8 | 9.2 | 0.6
NC(Cc1ccc(Cl)cc1)c1csc(Nc2cc(Oc3ccccc3)ncn2)n1 (centres undefined) | 5.9 | -1.1 | -1.0 | 27.1* | -7.4 | -2.0 | 20.5* | -12.7
NC(c1csc(Nc2cc(NCc3ccco3)ncn2)n1)c1ccccc1Cl (centres undefined) | -13.1 | -0.7 | -5.0 | 23.0* | -24.2 | -1.3 | -5.3 | -2.6
SMILES | PLC-gamma1 inh | proKLK7 act | ADAM10 inh | sPLA2-III inh | PLCb3 inh | ADAM17 inh | sPLA2 confirm | BODIPY interf
CCCCN1CNC(=S)N(Cc2ccccc2)C1 | -0.4 | -0.2 | -4.8 | 27.8* | 5.6 | -3.5 | 19.1 | -8.2
CC/C(=C\c1ccc(N(C)C)cc1)c1ccncc1 | -83.9 | -0.7 | -21.0 | 22.6* | -102.1 | -5.1 | 19.6* | -0.4
Cc1cccc(C)c1NC(=S)NC1CCCCC1 | -1.1 | 0.1 | -14.2 | 24.4* | -1.8 | -1.7 | 21.4* | -4.5
CCC(=O)Nc1ccc(C(=O)NNC(=O)CCCCC(=O)NNC(=O)c2ccc(NC(=O)CC)cc2)cc1 | -1.3 | -0.4 | -18.0 | 22.4* | -2.3 | 2.2 | 2.3 | -10.3
O=C(Nc1ccccc1C(=O)NCc1ccco1)c1ccco1 | -5.9 | -0.6 | -3.4 | -1.9 | -6.3 | -2.1 | / | /
CCOC(=O)c1sc(=S)n(-c2ccc(OC)cc2)c1N | 5.0 | 0.7 | 1.8 | 24.9* | -5.8 | -1.4 | 14.6 | -1.0
COC(=O)Cc1c(C)c2ccc(OCC(=O)N3CCC(C)CC3)c(C)c2oc1=O | -45.6 | 2.6 | i | -0.3 | -79.2 | -226.2 | / | /
CCC(NC(=O)c1cccc2c1C(=O)N(Cc1cccnc1)C2)c1ccccc1 (centres undefined) | 1.8 | -0.3 | 3.0 | 7.2 | 4.5 | 0.7 | / | /
CC1(C)Oc2ccc3ccc(=O)oc3c2[C@@H](O)[C@H]1O | -46.7 | 3.0 | i | 11.4 | -79.1 | -188.6 | / | /
CCN(Cc1nc(-c2cccc(C)c2)no1)C(=O)c1ccc2c(c1)OCO2 | 0.0 | 0.7 | 7.6 | -10.9 | -10.3 | -0.3 | / | /
Cn1c(-c2cccc3ccccc23)n[nH]c1=S | 0.1 | 0.2 | -12.7 | 19.9* | -0.6 | -1.9 | 5.4 | -3.8
CCOc1ccccc1C(=O)N[C@H](C(=O)Nc1cc(S(=O)(=O)N(C)C)ccc1OC)C(C)C | -2.5 | 0.6 | -0.3 | -1.4 | -8.9 | -6.0 | / | /
Fc1ccccc1-c1nc(N2CCCCC2)c2ccccc2n1 | -10.0 | -0.3 | 5.5 | 20.5* | -23.8 | -3.0 | -4.7 | -13.8
